Sampled rows, rich in hits. Any-hit rate of the full collection: about 19%.
DT40 TDP1 CPT – qHTS for Inhibitors of human tyrosyl-DNA phosphodiesterase 1 (TDP1): qHTS in cells in presence of CPT; 12% of 420,000 active; chicken DT40 Tdp1-/-;hTDP1 cells + 20 nM CPT, ATP luminescence, 48 h; Potency, µM (doses to about 46.2 µM), for inactives: top-dose activity change, negative = growth inhibition, most hits filed as inhibitors; AID 686979, 2013; note: potency is the fitted concentration of half-maximal effect; nearly all actives have a fitted effect of over 55% in size
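Cell growth measured by CellTiter-Glo luminescence after a minimum 48 h, 37 C compound exposure with 20 nM CPT in Tdp1-knockout DT40 cells stably expressing hTDP1, seeded 400/well; qHTS titration format.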
IL1B secr inh – qHTS for Inhibitors of Inflammasome Signaling: IL-1-beta AlphaLISA Primary Screen. THP-1 LPS/ATP IL-1B secretion, AlphaLISA, 16 h; stronger effect = lower value. activity change, % at 57.5 µM. AID 743279, 2014. 4.7% of 360,000 active; in the data active = activity change below about -50%; inconclusive = mostly about -30% to -49%
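THP-1 cells pretreated 1 hr with compounds (up to 57.5 uM final), then stimulated with LPS (250 ng/mL final) plus ATP (1.25 mM final); secreted IL-1B measured by AlphaLISA after 16 hr, decreased signal indicating inhibition.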
DT40 TDP1 no CPT – qHTS for Inhibitors of human tyrosyl-DNA phosphodiesterase 1 (TDP1): qHTS in cells in absence of CPT; DT40 Tdp1-/- hTDP1 cells, no CPT, ATP luminescence, 48 h; Potency, µM (titrated, usually from 46.2 µM), for inactives: top-dose activity change, negative = growth inhibition, actives largely listed as inhibitors; 15% of 420,000 active; AID 686978, 2013; note: potency is the fitted concentration of half-maximal effect; nearly all actives have a fitted effect of over 55% in size
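DT40 Tdp1-/-;hTDP1 cells, no CPT (DMSO vehicle only), 400 cells/well; compounds pin-transferred; ≥48 hr, 37 °C; CellTiter-Glo 30 min RT dark, luminescence read.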
HT1080 IDH1KD tx – qHTS for induction of synthetic lethality in tumor cells producing 2HG: qHTS for the HT-1080-IDH1KD cell line; HT-1080 IDH1 knockdown viability, ATP luminescence, 48 h; Potency, µM (series often up to 46.1 µM), for the others: at the highest dose activity, negative = toxicity, actives largely listed as cytotoxic; 2% of 360,000 active;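 note: potency is the fitted concentration of half-maximal effect; 0% = DMSO wells and -100% = cell-free medium wells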
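Viability of IDH1-knockdown HT-1080 fibrosarcoma cells was assessed by CellTiter-Glo after 48 h at 37 °C with titrated compound; concentration-effect curves were classified by fit quality and response size.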
HT1080-NT tox – qHTS for induction of synthetic lethality in tumor cells producing 2HG: qHTS for the HT-1080-NT fibrosarcoma cell line. HT-1080-NT fibrosarcoma viability, CellTiter-Glo ATP luminescence, 48 h. Potency, µM (top dose mostly 46.1 µM), for the others: at the highest dose activity, negative = less viability, usual class: cytotoxic. 1.6% of 360,000 active. AID 686970, 2013;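 note: NT is the 2HG producing partner of a matched IDH1 knockdown line; potency is the fitted concentration of half-maximal effect; 0% = DMSO-treated cells and -100% = media-only wells without cells; nearly all actives have a fitted effect of over 55% in size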
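Toxicity toward the 2HG-producing NT line was scored as %Activity, normalised to DMSO and no-cell wells, from CellTiter-Glo luminescence after 48 hours' treatment.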
* = called active by the depositor; [ ] = another dose, or the depositor's remark. Unless noted, calls come from the whole dose curve; as a rule, active = well fitted curve in the direction sought with a large enough effect; inconclusive = small, poorly fitted or top-dose-only effect, or another doubt; inactive = no such curve, though single readings can be large; an effect the other way counts as inactive or inconclusive. Unless noted, % is set by controls: 0 for no effect and ±100 for the full control effect.

Screening CCOP(=O)(OCC)c1cc(CC)ccc1O returned DT40 TDP1 CPT 2%, IL1B secr inh -4, DT40 TDP1 no CPT -2%, HT1080 IDH1KD tx 3% and HT1080-NT tox inconclusive.
For O=C1NCN(c2ccccc2)C12CCN(C(c1cccc3ccccc13)c1nnnn1-c1ccc3c(c1)OCCO3)CC2 (configuration not stated) the results were DT40 TDP1 CPT inconclusive, IL1B secr inh inconclusive, DT40 TDP1 no CPT inconclusive, HT1080 IDH1KD tx -2% and HT1080-NT tox 2%.
Screening COc1ccc(NC2(C#N)CCCCC2)cc1 returned DT40 TDP1 CPT 1%, IL1B secr inh 1, DT40 TDP1 no CPT 11%, HT1080 IDH1KD tx 0% and HT1080-NT tox -4%.
Screening C=CCn1c(O)c(C(=O)CCCCCC)c(=O)[nH]c1=O returned DT40 TDP1 CPT 12µM*, IL1B secr inh 33, DT40 TDP1 no CPT 8.2µM*, HT1080 IDH1KD tx inconclusive and HT1080-NT tox inconclusive.
CCOC(=O)C1CCN(/C=C2/C(=O)NC(=S)N(c3cccc(OC)c3)C2=O)CC1 was read as DT40 TDP1 CPT -3%, IL1B secr inh -16, DT40 TDP1 no CPT 0%, HT1080 IDH1KD tx 1% and HT1080-NT tox -1%.
CCOC(=O)[C@]12Cc3ccc4ccccc4c3[C@H]1N(Cc1ccccc1)C(=O)c1ccccc12 was read as DT40 TDP1 CPT inconclusive, IL1B secr inh -56*, DT40 TDP1 no CPT inconclusive, HT1080 IDH1KD tx 1% and HT1080-NT tox -9%.
Cc1cc(-c2ccccc2)cc(C)[n+]1Cc1ccccc1 was read as DT40 TDP1 CPT 1.5µM*, IL1B secr inh -2, DT40 TDP1 no CPT 1.6µM*, HT1080 IDH1KD tx -26% and HT1080-NT tox -1%.
Screening Cc1cccc2sc(NC(=O)c3cccn(Cc4ccccc4)c3=O)nc12 returned DT40 TDP1 CPT inconclusive and DT40 TDP1 no CPT 13µM*.
CCCCC[C@H]1CCCCC[C@@H](O)C[C@@H](O)[C@@H](O)/C=C/C(=O)O1 was read as DT40 TDP1 CPT 10µM*, IL1B secr inh -1, DT40 TDP1 no CPT 9.2µM*, HT1080 IDH1KD tx -12% and HT1080-NT tox -20%.
CCOC(=O)[C@]12Cc3cc(C)ccc3[C@H]1N(C)C(=O)c1cc(OC)ccc12 was read as DT40 TDP1 CPT 21µM*, IL1B secr inh -116*, DT40 TDP1 no CPT 23µM*, HT1080 IDH1KD tx 16µM* and HT1080-NT tox inconclusive.
Screening Cn1cccc1C1CCCN1CC(=O)Nc1ccc(C#N)c(Cl)c1 (configuration not stated) returned DT40 TDP1 CPT inconclusive, IL1B secr inh -20, DT40 TDP1 no CPT inconclusive, HT1080 IDH1KD tx 0% and HT1080-NT tox 0%.
`CC1=CC(=O)OC2CC3OC4C[C@@H](C)C5OC6CC7O[C@]8(C)C/C=C\C9OC%10CC%11OC(CC(C)CO)CC(O)[C@]%11(C)OC%10CC9OC8C[C@]7(C)O[C@]6(C)CCC5OC4C[C@]3(C)OC12` (some centres not stated) gave DT40 TDP1 CPT 18µM*, IL1B secr inh -8, DT40 TDP1 no CPT 21µM*, HT1080 IDH1KD tx 9% and HT1080-NT tox -2%.
Screening CN1C(=O)CN=C(c2ccccc2Cl)c2cc(Br)ccc21 returned DT40 TDP1 CPT -28%, IL1B secr inh 7, DT40 TDP1 no CPT -15%, HT1080 IDH1KD tx -17% and HT1080-NT tox 0%.
O=C1NCN(c2ccccc2)C12CCN(C(c1nnnn1-c1ccc3c(c1)OCCO3)C1CC1)CC2 (configuration not stated) was read as DT40 TDP1 CPT 23µM*, IL1B secr inh -12, DT40 TDP1 no CPT 13µM*, HT1080 IDH1KD tx inconclusive and HT1080-NT tox inconclusive.
For CC(=O)CCc1ccccc1 the results were DT40 TDP1 CPT 40%, IL1B secr inh 8, DT40 TDP1 no CPT 7%, HT1080 IDH1KD tx 8% and HT1080-NT tox 0%.
`O=C(COc1ccc2ccccc2c1)N1CCN(CC2CC3C=CC2C3)CC1` (configuration not stated) gave DT40 TDP1 CPT 18µM*, IL1B secr inh -14, DT40 TDP1 no CPT 18µM*, HT1080 IDH1KD tx -15% and HT1080-NT tox -15%.
Screening NC(=O)c1ccc(NC(=O)c2cccn(Cc3ccccc3)c2=O)cc1 returned DT40 TDP1 CPT -4% and DT40 TDP1 no CPT inconclusive.
`CCOC(=O)[C@]12Cc3cc(Cl)ccc3[C@H]1N(CC(=O)OC)C(=O)c1ccccc12` gave DT40 TDP1 CPT 9.2µM*, DT40 TDP1 no CPT 4.1µM*, HT1080 IDH1KD tx 7.3µM* and HT1080-NT tox 5.8µM*.
CN(C)CCc1c[nH]c2ccccc12 was read as DT40 TDP1 CPT -21%[166 µM] and DT40 TDP1 no CPT -23%[166 µM].
Screening CN1CCN(c2nc3ccccn3c(=O)c2C=C2C(=O)N(C)C(=O)N(C)C2=O)CC1 returned DT40 TDP1 CPT 1%, IL1B secr inh 27, DT40 TDP1 no CPT -3%, HT1080 IDH1KD tx 8% and HT1080-NT tox 7%.
Screening CC(C)COP(=O)(c1ccc(N(C)C)cc1)C(Nc1ccccc1)c1ccccc1 (configuration not stated) returned DT40 TDP1 CPT inconclusive, IL1B secr inh -3, DT40 TDP1 no CPT 29µM*, HT1080 IDH1KD tx -6% and HT1080-NT tox -12%.
For Nc1c(C(=O)NCCN2CCOCC2)c2nc3ccccc3nc2n1Cc1ccccc1 the results were DT40 TDP1 CPT inconclusive, DT40 TDP1 no CPT 23µM*, HT1080 IDH1KD tx -5% and HT1080-NT tox -6%.
Cc1nc2cc(-c3ccc(Cl)cc3)nn2c(C)c1CCC(=O)N1CCC2(CC1)OCCO2 was read as DT40 TDP1 CPT 23µM*, IL1B secr inh 35, DT40 TDP1 no CPT 21µM*, HT1080 IDH1KD tx 11% and HT1080-NT tox -4%.
For C=C1C(=O)OC2CC3(C)OC3CCC(C)=CC(OC(C)=O)C12 (configuration not stated) the results were DT40 TDP1 CPT 2.3µM*, IL1B secr inh -100*, DT40 TDP1 no CPT 2.6µM*, HT1080 IDH1KD tx 15µM* and HT1080-NT tox -17%.
For CCCCCCn1c(=O)c(C(=O)Nc2nc(CC(=O)OCC)cs2)c(O)c2ccccc21 the results were DT40 TDP1 CPT 3.7µM*, IL1B secr inh 3, DT40 TDP1 no CPT 3.7µM*, HT1080 IDH1KD tx -6% and HT1080-NT tox 2%.
C=CCNc1nnc(Sc2ncccc2[N+](=O)[O-])s1 was read as DT40 TDP1 CPT 5.2µM*, IL1B secr inh -14, DT40 TDP1 no CPT 7.3µM*, HT1080 IDH1KD tx -19% and HT1080-NT tox -31%.
CNCC(=O)c1ccccc1 was read as DT40 TDP1 CPT inconclusive, IL1B secr inh 69, DT40 TDP1 no CPT inconclusive, HT1080 IDH1KD tx -7% and HT1080-NT tox -6%.
Screening COc1ccc(-c2ccc3c(c2)CN(CC(C)C)Cc2cnnn2-3)cc1 returned DT40 TDP1 CPT 16µM*, IL1B secr inh inconclusive, DT40 TDP1 no CPT inconclusive, HT1080 IDH1KD tx -6% and HT1080-NT tox 1%.
COC1=C(C)C(=O)c2c(c(COC(N)=O)c3n2C[C@@H]2[C@@H]3N2C)C1=O (some centres not stated) was read as DT40 TDP1 CPT 0.1µM* and DT40 TDP1 no CPT 0.025µM*.
`CCOc1ccc(-c2cn3c(n2)sc2cc(C(=O)N4CCCC(C)C4)ccc23)cc1` (configuration not stated) gave DT40 TDP1 CPT 10µM* and DT40 TDP1 no CPT 6.5µM*.

Assay outcomes: PubChem, National Center for Advancing Translational Sciences (NCATS)
